Bioassay records deposited in PubChem by National Center for Advancing Translational Sciences (NCATS).
Only some compounds are listed: those with a hit (about 9.2% of all), similar ones and a draw of the others.
Rab9 promoter act: activates the Rab9 promoter; actives 2.8% (n = 320,000); Potency, µM (series often up to 9.22 µM), inactives show at the top dose activation, negative = inhibition, most hits filed as activators; Huh7 Rab9 promoter-luciferase reporter, luminescence, 24 h; note: % of control where 0% means no effect; nearly all actives have a fitted effect of over 60% in size
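Measured in stably transfected Huh7 cells bearing a Rab9 promoter–luciferase construct: 24 h compound treatment at 37 °C, followed by luminescence detection.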
ELG1 genotox: induces genotoxicity in HEK293T cells with luciferase-tagged ELG1; HEK293T ELG1-luciferase reporter, luminescence, 16 h; Potency, µM (doses to about 46 µM), for inactives: top-dose activity change, positive = activation, hits mostly activators; actives 1.3% (n = 330,000); AID 504466; note: % of control where 0% means no effect; nearly all actives have a fitted effect of over 60% in size
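Luminescence read-out: rising ELG1-luciferase signal, reflecting elevated ELG1 protein under genetic stress, flags genotoxic compounds. Cells were treated for 16 hr at 37 °C before ONE-Glo detection.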
ELG1 DNA repair: blocks ELG1-dependent DNA repair in HEK293T cells; HEK293T ELG1-luciferase reporter, luminescence, 16 h; DNA damage induced by 5-fluorouridine; Potency, µM (top dose mostly 46.1 µM), for inactives: at the highest dose activity change, negative = inhibition, usual class: inhibitors; actives 2.3% (n = 330,000); AID 504467; note: % is set by controls: 0 for no effect and ±100 for the full control effect; nearly all actives have a fitted effect of over 55% in size
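HEK293T cells expressing luciferase-tagged ELG1 (2,000/well) received 5-Fluorouridine plus compound or DMSO for 16 hr at 37 °C. Luciferase was read by ONE-Glo luminescence after 30 min at room temperature.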
NPC1 promoter act: activates the NPC1 promoter. Huh7 NPC1 promoter luciferase reporter, 24 h. Potency, µM (highest dose often 9.22 µM), for the others: at the top dose activation, hits mostly activators. actives 2.4% (n = 320,000); note: % of control where 0% means no effect; nearly all actives have a fitted effect of over 60% in size
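Luminescence from an NPC1 promoter-driven luciferase reporter in stably transfected Huh7 cells was measured after 24 h compound treatment at 37 °C, followed by 10 min ambient incubation with luciferase detection reagent.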
SMN2 splice enh: SMN2 splice variant enhancement | Potency, µM (highest dose often 46.1 µM), inactives show at the highest dose activity change, positive = activation, hits mostly activators | actives 2.8% (n = 210,000) | HEK293 SMN2-luciferase splicing reporter, luminescence, 30-36 h; note: % of control where 0% means no effect; nearly all actives have a fitted effect of over 55% in size
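HEK293 cells carry an SMN2 […]–luciferase reporter in which exon 7 inclusion puts luciferase in frame. Cells were plated 10-12 h before compound addition, then incubated 30-36 h at 37C. ONE-Glo luminescence was read; sodium butyrate at 4.5 mM final served as control.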
FLuc counter: firefly luciferase modulation, counter-screen for miR-21 project. AID 588342. purified FLuc, Km substrates, luminescence inhibition. actives 6.9% (n = 360,000). P08659. Potency, µM (titrated, usually from 57.5 µM), for the others: at the highest dose activity change, negative = inhibition, usual class: inhibitors;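 note: plate controls were vehicle for no effect and reference inhibitor for full effect; nearly all actives have a fitted effect of over 55% in size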
Target sequence (P08659 whole entry, looked up): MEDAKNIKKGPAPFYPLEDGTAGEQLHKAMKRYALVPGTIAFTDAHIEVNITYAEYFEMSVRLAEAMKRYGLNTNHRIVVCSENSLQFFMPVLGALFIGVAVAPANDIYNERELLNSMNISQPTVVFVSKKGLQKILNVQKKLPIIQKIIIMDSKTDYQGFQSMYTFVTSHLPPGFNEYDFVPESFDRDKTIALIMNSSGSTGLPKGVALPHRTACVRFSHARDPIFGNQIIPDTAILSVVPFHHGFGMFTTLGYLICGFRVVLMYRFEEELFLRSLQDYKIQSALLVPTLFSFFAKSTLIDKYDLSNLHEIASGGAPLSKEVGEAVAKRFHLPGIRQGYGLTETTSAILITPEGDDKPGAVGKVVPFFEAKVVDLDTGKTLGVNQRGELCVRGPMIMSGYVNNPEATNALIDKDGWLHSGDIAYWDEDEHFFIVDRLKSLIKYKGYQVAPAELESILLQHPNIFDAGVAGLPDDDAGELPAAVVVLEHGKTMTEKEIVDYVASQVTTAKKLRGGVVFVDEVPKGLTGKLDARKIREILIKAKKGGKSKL
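Purified P. pyralis luciferase (10nM final) with 10uM D-luciferin and 10uM ATP (Km levels) in 50mM Tris acetate pH 7.5, 10mM Mg acetate, 0.01% Tween-20, 0.05% BSA; qHTS 6-point titration, ~60 µM downward; luminescence read.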
Starred values were filed as active, the others as inactive; [ ] = remark or other dose. Calls come from the whole dose curve; as a rule, active = well fitted curve in the direction sought with a large enough effect; inconclusive = small, poorly fitted or top-dose-only effect, or another doubt; inactive = no such curve, though single readings can be large; an effect the other way counts as inactive or inconclusive. Potency is the fitted concentration of half-maximal effect.

Screening Cc1ccc(NC(=O)Cc2noc3ccccc23)cc1 returned Rab9 promoter act inconclusive, ELG1 genotox inconclusive, ELG1 DNA repair inconclusive, NPC1 promoter act inconclusive, SMN2 splice enh inconclusive and FLuc counter 21.3µM*.
Screening CC(=O)N(C)c1ccc(N=Nc2c(C)[nH]n(C(N)=S)c2=O)cc1 returned Rab9 promoter act 0.447µM*, ELG1 genotox inconclusive, ELG1 DNA repair inconclusive, NPC1 promoter act 0.631µM*, SMN2 splice enh 3.16µM* and FLuc counter 2.69µM*.
For O=C(O)c1ccccc1Nc1ccnc(C(F)(F)F)c1 the results were Rab9 promoter act -5.4%, ELG1 genotox 2.5%, ELG1 DNA repair -3.1%, NPC1 promoter act -2.0% and FLuc counter -24.8%.
For COc1ccccc1C(=O)Nc1cccc2nc(C)ccc12 the results were Rab9 promoter act 7.4%, ELG1 genotox -0.8%, ELG1 DNA repair -8.8%, NPC1 promoter act 1.8% and FLuc counter -11.0%.
Screening CCOC(=O)C1=C(C)NC(SCC(=O)Nc2nc(C)cs2)=C(C#N)C1c1cccs1 (stereo not given) returned Rab9 promoter act 10.8%, ELG1 genotox -2.1%, ELG1 DNA repair 20.6µM*, NPC1 promoter act 3.8%, SMN2 splice enh -27.6% and FLuc counter -5.5%.
For CCNc1ccc(Br)cc(C(=O)/C=C/c2ccc(Cl)cc2)c1=O the results were Rab9 promoter act -0.1%, ELG1 genotox -9.3%, ELG1 DNA repair 20.6µM*, NPC1 promoter act 0.5%, SMN2 splice enh -75.5% and FLuc counter -18.5%.
O=C(Nc1nc2c(s1)CCCC2)c1ccc(S(=O)(=O)N2CCCc3ccccc32)cc1 was read as Rab9 promoter act -21.4%, ELG1 genotox 11.4%, ELG1 DNA repair -20.2%, NPC1 promoter act -15.5%, SMN2 splice enh -21.2%[1.84 µM] and FLuc counter 2.0%.
Screening COc1ccccc1-n1c(=O)n(C)c2c(C(N)=O)nc(-c3cc(OC)c(OC)c(OC)c3)nc21 returned FLuc counter -4.3%.
CCOC(=O)c1ccc2oc(=O)n(Cc3ccccc3)c2c1 was read as FLuc counter -16.2%.
Screening N#C/C(=N\Nc1ccccc1)C(=N)N1CCCCCC1 returned Rab9 promoter act 1µM*, ELG1 genotox inconclusive, ELG1 DNA repair inconclusive, NPC1 promoter act 1.78µM* and FLuc counter 3.38µM*.
CSCc1c(C(=O)OCC(=O)c2ccc[nH]2)oc2ccccc12 was read as Rab9 promoter act 13.6%, ELG1 genotox -4.2%, ELG1 DNA repair 4.0%, NPC1 promoter act 11.8% and FLuc counter -2.0%.
`Cc1ccc2c(c1)sc1ncc(NC(=O)c3ccc(F)cc3)c(=O)n12` gave Rab9 promoter act -1.1%, ELG1 genotox 4.6%, ELG1 DNA repair inconclusive, NPC1 promoter act -3.5%, SMN2 splice enh -13.4% and FLuc counter -4.5%.
Screening COc1ccc(-c2nc3ccccc3c(=O)[nH]2)cc1 returned Rab9 promoter act 0.708µM*, ELG1 genotox 9.2µM*, ELG1 DNA repair inconclusive, NPC1 promoter act 1.41µM* and FLuc counter 3.38µM*.
`CCC1CN(C(=O)Nc2ccccc2C(F)(F)F)c2ccccc2S1` (stereo not given) gave FLuc counter -2.7%.
`Cc1ccc(CSc2nnc(-c3cccnc3)o2)cc1` gave Rab9 promoter act 3.6%, ELG1 genotox inconclusive, ELG1 DNA repair inconclusive, NPC1 promoter act 1.1%, SMN2 splice enh -16.0% and FLuc counter -14.3%.
`CCc1ccc(C(=O)Nc2ccc3c(c2)n(C)c(=O)n3C)cc1` gave Rab9 promoter act inconclusive, ELG1 genotox 18.3µM*, ELG1 DNA repair inconclusive, NPC1 promoter act -4.4% and FLuc counter 15.1µM*.
`Cc1cc(N2CCN(c3ccccc3)CC2)n2cc(-c3ccccc3)nc2n1` gave Rab9 promoter act 0.7%, ELG1 genotox -4.5%, ELG1 DNA repair inconclusive, NPC1 promoter act 1.4%, SMN2 splice enh -10.1% and FLuc counter 23.9µM*.
Screening Cc1ccc(Cl)cc1N(CC(=O)NCc1ccccc1)S(C)(=O)=O returned Rab9 promoter act -0.7%, ELG1 genotox -0.2%, ELG1 DNA repair -1.5%, NPC1 promoter act -1.2% and FLuc counter 0.0%.
Screening CC1(C)CC(=O)C2=C(C1)NC1=C(C(=O)c3ccccc31)C2c1ccccc1 (stereo not given) returned Rab9 promoter act 1.1%, ELG1 genotox -7.4%, ELG1 DNA repair 25.9µM*, NPC1 promoter act -3.4%, SMN2 splice enh -2.9%[1.84 µM] and FLuc counter -15.9%.
COc1ccc(CNc2ncnc3ccc(-c4ccccc4CN(C)C)cc23)c(OC)c1 was read as SMN2 splice enh -9.0%.
O=C(CN1C(=O)C2(SCC(=O)N2c2ccc(F)c(F)c2)c2ccccc21)Nc1ccccc1F (stereo not given) was read as FLuc counter 3.2%.
Screening Cc1ccccc1-n1c(SCC(=O)Nc2ccccc2)nc2nc3c(cc2c1=O)CCCC3 returned Rab9 promoter act -7.5%, ELG1 genotox -10.3%, ELG1 DNA repair 23.1µM*, NPC1 promoter act -0.6%, SMN2 splice enh -27.0% and FLuc counter 3.8%.
For Cc1ccc(CN2CCSc3ccc(C(=O)Nc4cc(C)cc(C)c4)cc32)cc1 the results were SMN2 splice enh -15.6% and FLuc counter 6.2%.
Screening O=C(Nc1ccc2c(c1)CCC2)Nc1ccc2c(c1)OCO2 returned Rab9 promoter act 2.24µM*, ELG1 genotox inconclusive, ELG1 DNA repair inconclusive, NPC1 promoter act 3.55µM*, SMN2 splice enh 12.6µM* and FLuc counter inconclusive.
For COc1ccc(-c2nn(-c3ccccc3)cc2/C=N/NC(=S)NC(C)C)cc1OC the results were Rab9 promoter act -0.1%, ELG1 genotox -1.4%, ELG1 DNA repair 11.6µM*, NPC1 promoter act -6.7%, SMN2 splice enh 16.4% and FLuc counter -17.7%.
For Cc1cc(C)cc(N=Cc2c(O)c3ccccc3oc2=O)c1 the results were Rab9 promoter act 2.7%, ELG1 genotox 4.2%, ELG1 DNA repair 13.6%, NPC1 promoter act -6.5%, SMN2 splice enh -9.0% and FLuc counter -11.0%.
`Cc1ccc(NC(=O)CCc2c(C)nc3c(-c4ccccc4)c(C)nn3c2C)c(C)c1` gave SMN2 splice enh -10.7% and FLuc counter 3.0%.
`Cc1ccc(-c2nnc(-c3cccnc3)o2)cc1` gave Rab9 promoter act inconclusive, ELG1 genotox 20.6µM*, ELG1 DNA repair inconclusive, NPC1 promoter act 2.82µM* and FLuc counter 12µM*.
Cc1ccccc1NC(=O)c1ccc(-c2ccc(Cl)cc2Cl)o1 was read as Rab9 promoter act 19.4%, ELG1 genotox 6.6%, ELG1 DNA repair -0.7%, NPC1 promoter act 9.4%, SMN2 splice enh 0.4% and FLuc counter 8.49µM*.
For COc1cccc(OC)c1NC(=O)Cn1nc(C)c2ccccc2c1=O the results were Rab9 promoter act 0.3%, ELG1 genotox 0.3%, ELG1 DNA repair 8.7%, NPC1 promoter act 0.8% and FLuc counter 0.6%.
